This is a sample that favours compounds with a hit; in the whole collection about 2.4% have one here.
eIF4H FP inh: inhibitors of RNA binding by human eIF4H; Q15056; eIF4H fluorescence polarization binding assay; inhibition, % at 35 µM; actives 0.94% (n = 290,000);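 also: calls also rest on retests at 20 µM and on dose response follow-up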
Efa HMGR inh: E. faecalis class II HMG-CoA reductase inhibition; purified E. faecalis HMGR, NADPH absorbance 340 nm kinetic; inhibition, % at 10 µM; actives 0.41% (n = 190,000); AID 1066;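 active = inhibition above a set limit, the median over all tested compounds plus 3 SD, cut at about 9.5% in these data; inconclusive = no clear call, values can overlap the other calls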;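 also: enzyme runs in reverse so mevalonate oxidation gives rising NADPH absorbance; 0% = complete reaction with DMSO and 100% = background rate lacking mevalonate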
PABP polyA inh: PABP-poly(A) binding inhibition; PABP-poly(A) RNA binding, fluorescence polarization; actives 1% (n = 290,000); AID 2014; calls only at 35 µM; P11940;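 also: calls also rest on retests at 20 µM and on dose response follow-up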
MLLE-PAM2 inh: inhibitors of microRNA-mediated deadenylation, human PABP1 MLLE binding; inhibition, % at 20 µM; AID 588489; GST-MLLE / FITC-PAM2 fluorescence polarization; actives 0.36% (n = 360,000); P11940; in the data active = inhibition above about 35%, passing the limit was not always enough;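 also: plate controls were DMSO wells with GST-MLLE for no effect and wells lacking GST-MLLE protein for full effect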
PHOSPHO1 inh: blocks human PHOSPHO1 phosphatase activity; actives 1.1% (n = 290,000); Q8TCT1; inhibition, % at 13.3 µM; recombinant PHOSPHO1, absorbance phosphatase assay; in the data active = inhibition above about 60%
Target sequence (Q8TCT1 whole entry, looked up): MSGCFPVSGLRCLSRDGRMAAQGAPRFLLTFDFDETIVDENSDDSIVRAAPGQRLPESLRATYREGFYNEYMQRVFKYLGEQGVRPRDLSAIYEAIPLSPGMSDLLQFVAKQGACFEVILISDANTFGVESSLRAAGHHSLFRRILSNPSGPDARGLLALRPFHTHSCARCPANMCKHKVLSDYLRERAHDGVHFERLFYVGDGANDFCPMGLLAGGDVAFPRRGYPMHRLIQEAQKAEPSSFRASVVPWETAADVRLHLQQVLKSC
Active calls of the source: *; i = inactive; ? = inconclusive; / = not tested or not shown; + = active, no number; ! = a repeat was not active. Unless noted, no rule for the calls is given here.

SMILES	eIF4H FP inh	Efa HMGR inh	PABP polyA inh	MLLE-PAM2 inh	PHOSPHO1 inh
COC(=O)C1=C(C)N(Cc2ccco2)C(=O)/C1=C\c1ccc([N+](=O)[O-])cc1	-6	10*	i	-53	34
COc1cccc(-c2c(C(=O)N/N=C(\C)c3ccc(Cl)s3)nnn2-c2nonc2N)c1	-14	/	i	-4	34
COc1ccc(NC(=O)c2ccc(COCC(F)(F)C(F)F)cc2)cc1	+	-3	+	-1	-4
O=C1C=CC(=O)N1	/	/	/	24	/
CCC1(c2ccccc2)NC(=O)N(CC(=O)NNC(=O)c2ccc(F)cc2)C1=O (configuration not stated)	/	/	/	-105	/
Cc1cccc2[nH]c(SCC(=O)N3CCOCC3)nc12	8	11*	i	-9	10
Cc1oc(-c2ccccc2Cl)nc1CS(=O)CC(=O)NCc1ccc2c(c1)OCO2 (configuration not stated)	-16	/	i	8	-17
CCCn1c(O)c(CN2CCCCC2)c(C)c(C#N)c1=O	?	0	?	29	-17
O=C(NNC(=O)c1ccncc1)Nc1ccc([N+](=O)[O-])cc1	-1	-5	+	-8	27
Cc1ccccc1Nc1nc(Cl)c(C=O)s1	78*	-3	+	-38	11
O=C(N/N=C/c1ccc(F)cc1)c1cc(-c2ccco2)nc2ccccc12	90*	3	+	-18	-15
Cc1cccc(N2CSC3=C(C#N)C(c4ccc(C)o4)CC(=O)N3C2)c1 (configuration not stated)	98*	3	+	/	76*
Cc1cccc(-c2nc(=S)c3c(o2)CCCC3)c1	-7	-6	i	45*	19
CCOc1ccc(-c2nnc(SCC(=O)Nc3ccc4c(c3)c3ccccc3n4CC)n2N)cc1	1	3	i	-52	79*
O=C(COC(=O)/C=C/c1ccco1)Nc1ncc(Cl)cc1Cl	79*	4	+	5	5
CC(=O)Nc1nnc(CCN2CCCCC2)s1	-10	-1	i	10	25
COC(=O)C1=NN(C(=O)c2cccc(Br)c2)C(O)(c2ccc(Cl)cc2)C1 (configuration not stated)	58*	1	i	-59	28
S=c1[nH]ncn1/N=C/c1cccs1	-9	/	i	-9	-10
O=C(Nc1cccc(NC(=O)c2cccc([N+](=O)[O-])c2)n1)c1cccc([N+](=O)[O-])c1	-5	/	i	7	46
Cc1ccc(CSCCNS(C)(=O)=O)cc1	-8	-2	i	6	-14
Cc1ccccc1NC(=O)Cn1nnc(S(=O)(=O)c2ccc(C(C)(C)C)cc2)c1N	-8	18*	i	0	-1
COC(=O)c1ccc(CSc2nc3ccc(C)cc3[nH]2)o1	-12	-1	i	-123	76*
CCn1c(=S)ccc2ccc(OC)cc21	1	-3	i	-30	28
Cc1cc(C=O)sc1[B-](F)(F)F	/	/	/	11	/
CCOC(=O)c1c(/N=C/N(C)C)sc(/C=N/Nc2ccccc2)c1-c1ccccc1Cl	-9	-1	+	-23	-2
SMILES	eIF4H FP inh	Efa HMGR inh	PABP polyA inh	MLLE-PAM2 inh	PHOSPHO1 inh
Cc1cc(C(=O)NN)c(C)o1	-4	1	i	3	61*
COc1ccc(CN2CCC(C(=O)Nc3ccc(Oc4ccccc4)nc3)CC2)cc1F	-5	/	i	-4	6
O=S(=O)(c1ccccc1)c1nc(-c2ccccc2)oc1N1CCCC1	-9	0	i	-1	47
O=c1[nH][nH]c(=S)n1-c1ccccc1C(F)(F)F	-5	/	i	/	90*
O=C(O)c1cccc(-n2cccc2/C=C2/NC(=O)N(c3cccc(Cl)c3)C2=O)c1	97*	/	+	-67	-112
ONc1cccnc1-n1nc(C(F)(F)F)cc1C(F)(F)F	64*	2	i	/	53
CCOC(=O)c1sc(N)c(C(=O)OCC)c1C	-3	/	i	14	36
Cc1ccc(S(=O)(=O)OCC(=O)Nc2ccc(C(=O)O)c(O)c2)cc1	/	/	/	44*	/
CS(=O)(=O)c1ccc(C(=O)Nc2ccc(N3CCOCC3)cc2)c(Cl)c1	-8	-2	i	-7	51
COc1cc(-c2nc(S(=O)(=O)c3ccc(C)cc3)c(N3CCOCC3)o2)cc(OC)c1OC	-4	-7	i	40*	3
CCC(C)(C)C1CCC2(CC1)NC(=O)N(CC(=O)NCCc1ccc(OC)c(OC)c1)C2=O (configuration not stated)	/	/	/	9	/
COc1ccc(CCN2C(=O)NC(NC(C)=O)(C(F)(F)F)C2=O)cc1OC (configuration not stated)	-3	2	+	-5	1
Cc1cc(C)n(Cc2ccc(C(=O)O)cc2)n1	8	-6	i	-2	8
CCC(=NCCc1ccc(OC)c(OC)c1)c1ccccc1O	8	/	i	-4	/
CCC1C(=O)NCCN1C(=O)c1cccc(OC2CCN(S(=O)(=O)N(C)C)CC2)c1 (configuration not stated)	/	/	/	-3	64*
O=C(CSc1nnc(-c2ccc(S(=O)(=O)N3CCCC3)cc2)n1CC1CCCO1)NC1CC1 (configuration not stated)	3	-5	i	-31	84*
COc1ccc(NC(=O)Cn2ncc(Cl)c(Cl)c2=O)cc1S(=O)(=O)N1CCOCC1	90	0	+	-21	-32
Nc1c(C(=O)c2ccccc2)sc2nsc(SCCN3CCCC3)c12	-7	/	i	-28	6
CCc1ccc(C(=O)CSc2n[nH]c(C)n2)cc1	4	-2	i	29	102*
Nc1nc(=O)n(C2CC(O)C(CO)O2)cc1Cl (configuration not stated)	/	/	/	-15	/
CCN1/C(=C/C=C/c2oc3ccc(-c4ccccc4)cc3[n+]2CC)Oc2ccc(-c3ccccc3)cc21	?	-3	?	i	24
CCC(=O)Nc1ccc(C(=O)CSc2nnc(-c3ccc(O)cc3)n2CC2CCCO2)cc1 (configuration not stated)	3	1	i	-15	29
O=C(NC(=S)Nc1cc([N+](=O)[O-])ccc1O)c1cccnc1	7	-6	i	42*	24
CCOC(=O)N1CCC(=C2c3ccc(Cl)cc3CCc3cccnc32)CC1	2	-12	i	-3	74*!
O=C(CNC(=O)Cc1ccccc1)N=Nc1c(O)[nH]c2ccccc12	3	/	i	6	24
SMILES	eIF4H FP inh	Efa HMGR inh	PABP polyA inh	MLLE-PAM2 inh	PHOSPHO1 inh
CCC(C)N=C1Sc2nc3ccc(C)cc3cc2CN1CCOC (configuration not stated)	1	9.6*	i	27	-52
Cc1cccc(NC(=O)CN2C(=O)N/C(=C\c3cccn3-c3cccc(C(=O)O)c3)C2=O)c1	57	-3	i	-87	27
Cc1cc(/C=c2\sc3nc4ccccc4n3c2=O)c(C)n1-c1ccc(C(=O)O)cc1	64	-3	+	-44	6
Cc1ccccc1-c1nc2c3ccccc3nc(=S)n2[nH]1	0	/	i	-54	11
COc1ccc(C2CC(=O)N3CN(c4ccc(C)c(Cl)c4)CSC3=C2C#N)cc1 (configuration not stated)	-3	-5	i	-40	83*
Cc1cc(C(=O)CSc2nnc(Nc3ccccc3F)s2)c(C)n1CC1CCCO1 (configuration not stated)	5	0	i	-26	94*
